Measurements from PubChem BioAssay (NCATS).
Results filed as inconclusive are left out. Where a call stands in place of a potency, no number is given. The source made the active and inactive calls. Calls come from the whole dose curve; as a rule, active = well fitted inhibition curve with a large enough effect; inconclusive = small, poorly fitted or top-dose-only effect; inactive = flat fitted curve, though single readings scatter.

These molecules were tested against Phospholipid hydroperoxide glutathione peroxidase GPX4 (Homo sapiens) (UniProt P36969) (assay: Primary qHTS Assay for Inhibitors of Recombinant Selenoprotein Glutathione Peroxidase 4 (GPX4) (AID 1845192; note: nearly all actives have a fitted effect of over 65% in size)). Settings: recombinant GPX4, GR-coupled NADPH fluorescence, 15 min; series mostly up to 50 µM.
Procedure, shortened: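 GR-coupled assay: recombinant GPX4 preincubated 30 min with compound at room temperature; final 200 nM GPX4, 1 mM GSH, 0.5 mM cumene hydroperoxide, 0.5 mM NADPH, 100 nM GR, 0.01% BSA, pH 7.5 Tris. NADPH fluorescence (340/450 nm) read at 0 and 15 min.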

Sequence of Phospholipid hydroperoxide glutathione peroxidase GPX4 (Homo sapiens) (P36969 whole entry, looked up): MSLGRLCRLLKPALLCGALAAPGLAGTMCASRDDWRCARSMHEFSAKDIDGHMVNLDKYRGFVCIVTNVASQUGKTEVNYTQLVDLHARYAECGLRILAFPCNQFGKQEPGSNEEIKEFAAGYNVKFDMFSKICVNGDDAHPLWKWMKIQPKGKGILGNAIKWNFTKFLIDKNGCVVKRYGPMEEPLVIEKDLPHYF

Row | SMILES | Potency
1 | O=[N+]([O-])O[C@H]1CO[C@H]2[C@@H]1OC[C@H]2O[N+](=O)[O-] | inactive
2 | C[C@@H]1CC2=CC(=O)CC[C@@H]2[C@H]2CC[C@@]3(C)[C@@H](CC[C@]3(C)O)[C@@H]21 | inactive
3 | CC(C)NC(C)C | inactive
4 | COP(=S)(OC)Oc1cc(Cl)c(Cl)cc1Cl | inactive
5 | CCOC(=O)CC(SP(=S)(OC)OC)C(=O)OCC (stereo not given) | inactive
6 | COc1c2c(cc3c1OCO3)CCN(C)C2 | inactive
7 | Cc1ncsc1CCCl | inactive
8 | O=C(CCCN1CCC2(CC1)C(=O)NCN2c1ccccc1)c1ccc(F)cc1 | inactive
9 | O=c1c(C2CC(c3ccc(-c4ccc(Br)cc4)cc3)Cc3ccccc32)c(O)sc2ccccc12 (stereo not given) | inactive
10 | NCCc1ccc(O)cc1 | inactive
11 | COc1ccc2c(c1OC)C(=O)O[C@H]2[C@@H]1c2cc3c(cc2CCN1C)OCO3 | inactive
12 | COP(=S)(OC)Oc1ccc(S(=O)(=O)N(C)C)cc1 | inactive
13 | CNC(C)(C)Cc1ccccc1 | inactive
14 | COC1CC(=C(c2cccs2)c2cccs2)C[N+](C)(C)C1 (stereo not given) | inactive
15 | CC(C)(C)NCC(O)c1ccccc1Cl (stereo not given) | inactive
16 | COP(=S)(OC)Oc1ccc(SC)c(C)c1 | inactive
17 | O=C1c2ccccc2C(=O)c2ccccc21 | inactive
18 | CC(C)(C)NCC(O)c1cc(Cl)c(N)c(C(F)(F)F)c1 (stereo not given) | inactive
19 | C[C@]12Cc3cn[nH]c3C[C@@H]1CC[C@@H]1[C@@H]2CC[C@@]2(C)[C@H]1CC[C@]2(C)O | inactive
20 | Clc1ccc(C(c2ccc(Cl)cc2)C(Cl)(Cl)Cl)cc1 | inactive
21 | CCOP(=S)(OCC)Oc1ccc2c(C)c(Cl)c(=O)oc2c1 | inactive
22 | C[C@]12CC[C@H]3[C@@H](CCC4=CC(=O)CC[C@@H]43)[C@@H]1CC[C@@H]2OC(=O)CCc1ccco1 | inactive
23 | CCC(C)C(C)(COC(N)=O)COC(N)=O (stereo not given) | inactive
24 | C[N+]1(CCF)[C@@H]2CC[C@H]1CC(OC(=O)C(O)(c1ccccc1)c1ccccc1)C2 (stereo not given in full) | inactive
25 | Nc1ccccc1 | inactive
26 | Nc1ccc([As](=O)(O)O)cc1 | inactive
27 | C[C@]12CC[C@@H]3c4ccc(OC(=O)N(CCCl)CCCl)cc4CC[C@H]3[C@@H]1CC[C@@H]2O | inactive
28 | C[C@@H](N)[C@@H](O)c1ccccc1 | inactive
29 | CCCCCN(C)CCC(O)(P(=O)(O)O)P(=O)(O)O | inactive
30 | O=c1[nH]oc2c1CCNC2 | inactive
